# High-throughput results (PubChem)
# This excerpt belongs to a sample that is enriched for hits.
# ST2 inh: blocks human ST2 binding to IL-33 | Q01638 | AlphaLISA ST2-Fc/biotin-IL-33 interaction, 1 h | inhibition, % for hits at 17 µM | 78,000 tested, 2.3% active; in the data active = inhibition above about 30%
# Target sequence (Q01638 whole entry, looked up): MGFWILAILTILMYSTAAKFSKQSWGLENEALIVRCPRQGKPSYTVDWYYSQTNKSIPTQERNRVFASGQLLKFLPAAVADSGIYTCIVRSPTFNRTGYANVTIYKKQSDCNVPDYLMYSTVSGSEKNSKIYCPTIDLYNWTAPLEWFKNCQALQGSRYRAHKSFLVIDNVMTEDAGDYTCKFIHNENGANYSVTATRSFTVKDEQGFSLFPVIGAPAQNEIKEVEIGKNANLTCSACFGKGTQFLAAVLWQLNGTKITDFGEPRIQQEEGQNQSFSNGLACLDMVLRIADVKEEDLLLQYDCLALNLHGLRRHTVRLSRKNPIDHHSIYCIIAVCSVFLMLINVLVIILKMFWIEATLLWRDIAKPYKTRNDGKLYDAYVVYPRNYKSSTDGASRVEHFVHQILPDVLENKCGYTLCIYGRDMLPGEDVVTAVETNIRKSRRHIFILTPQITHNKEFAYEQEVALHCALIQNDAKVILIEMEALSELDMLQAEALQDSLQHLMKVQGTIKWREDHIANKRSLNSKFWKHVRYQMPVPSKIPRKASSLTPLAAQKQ
# Active calls of the source: *; i = inactive.
SMILES,ST2 inh
COc1ccc2nc(NC(=O)c3cn(CC(C)C)c(=O)c4c3c3ccccc3n4C)sc2c1,i
O=[N+]([O-])c1cccc(Cl)c1N1CCN(c2ccc([N+](=O)[O-])c3cccnc23)CC1,i
CCC(=O)N1CCc2cc(Br)cc(S(=O)(=O)N3CCN(C)CC3)c21,i
O=C(/C=C1\Sc2ccccc2NC1=O)NCc1ccc2c(c1)OCO2,i
CN(C)C(=NS(=O)(=O)c1ccc(Br)cc1)c1ccccc1,i
COc1ccc(C(=O)N2CC[C@@H](CC(=O)O)[C@@H](CCN3CCN(c4cccc(C(F)(F)F)c4)CC3)C2)cc1,i
COc1ccc(C(=O)Nc2cc(OC)cc(OC)c2)cc1,i
c1ccc(N=c2scc(-c3ccccc3)n2CCN2CCOCC2)cc1,i
COc1cc(CN2CCC(C)CC2)c([N+](=O)[O-])cc1OC,i
Cc1nn(Cc2ccc(F)cc2)c(C)c1NC(=O)c1cc(-c2ccc(Br)cc2)on1,i
COc1ccc2nc3oc(C(=O)NCCC(C)C)cc3cc2c1,i
CC(C)(C)N1C(=O)c2ccc(S(=O)(=O)c3ccc4c(c3)C(=O)N(C(C)(C)C)C4=O)cc2C1=O,30%*
CCCCNc1nc2c(c(=O)n(Cc3cccc(Br)c3)c(=O)n2C)n1C,32%*
COC(=O)c1ccc(C(=O)Nc2nc3ccc4nc(C)sc4c3s2)cc1,30%*
COc1cc(/C=C/C(=O)OC[C@H]2O[C@H](O[C@]3(CO)O[C@H](CO)[C@@H](O)[C@@H]3OC(=O)/C=C/c3cc(OC)c(O)c(OC)c3)[C@H](O)[C@@H](O)[C@@H]2O)cc(OC)c1O,i
O=C(Nc1ccccc1O)c1ccc(S(=O)(=O)c2ccc(Cl)cc2)cc1,i
Cn1c(=O)c2c(nc(NCCO)n2Cc2ccc(Cl)c(Cl)c2)n(C)c1=O,i
O=C(NCc1ccc2c(c1)OCO2)C1CCCN(S(=O)(=O)c2cnc[nH]2)C1 (stereo not given),i
COc1cc(NC(=O)c2cc(CC(C)C)on2)cc(OC)c1OC,i
COc1cccc(-n2c(=O)c3sccc3n(CC(=O)N3CCCc4ccccc43)c2=O)c1,i
CCc1nnc(NC(=O)CSc2nc(-c3cccs3)cc(C(F)(F)F)c2C#N)s1,i
CCOc1ccccc1CN1C(=O)CCC1(C)C(=O)NC1CCCC1 (stereo not given),i
c1cc(N2CCOCC2)ncc1-c1noc([C@@H]2CCCN2C2CCOCC2)n1,i
O=C(c1cccc(Br)c1)N1CCN=C1SCc1ccccc1F,i
CC(=O)Nc1ccc(S(=O)(=O)N(CCCN2CCOCC2)Cc2cccs2)cc1,i
SMILES,ST2 inh
O=C1Nc2cc(Cl)c(Cl)cc2N(O)N1c1ccc([N+](=O)[O-])cc1,i
Cc1ccc(N=Cc2cc(Br)cc(Cl)c2O)c(O)c1,i
O=C1C=C(/C=C/c2ccccc2)C[C@H](c2ccccc2)[C@H]1n1nnc([N+](=O)[O-])n1,58%*
COc1ccc(/C=C2\SC(N3CCCC3)=NC2=O)cc1,i
Cc1ccc(C(=O)/C=C/C=C/C=C/N(C)C)o1,39%*
CCOc1ccc(C2CC(c3ccc(C(C)C)cc3)n3ncnc3N2)cc1 (stereo not given),i
COc1cccc(NC(=O)C(=O)NCc2ccc(C)cc2)c1,i
O=C(NCc1cccs1)c1cc(-c2ccc(Br)s2)nc2ccccc12,i
COc1ccc(NC(=O)c2sc3nc4c(c(-c5cccs5)c3c2N)CCCC4)cc1,i
COc1ccc(OC)c(Nc2cc(C)nc3c(C)c(C)ccc23)c1,37%*
CCOc1cc(C=C2C(=O)c3ccccc3C2=O)ccc1OC(C)C(=O)O (stereo not given),i
COc1cc([N+](=O)[O-])ccc1-c1ccc(/C=C2\C(=O)N(c3cccc(Cl)c3)N=C2C)o1,i
Cc1cccc(-c2cc(N3CCN(S(=O)(=O)Cc4ccccc4)CC3)ncn2)c1,i
Cc1ccc2c(-c3cccc(O)c3)cccc2n1,i
CN(C)c1ccc(/C=c2\sc3nnc(-c4ccccc4Cl)n3c2=O)cc1,i
COC(=O)C1C(=O)C2=C(CC1C)NC(C)=C(C(=O)OC1CCCC1)C2c1cccc(OC)c1 (stereo not given),i
COc1ccc2cc3cc(C(=O)NC(C)C)oc3nc2c1,i
O=[N+]([O-])c1ccc(N2CCN(S(=O)(=O)c3ccc(Cl)cc3)CC2)cc1,35%*
O=C1NCCc2c1[nH]c1ccc([N+](=O)[O-])cc21,30%*
CCN(CC)c1ccc(C=NS(=O)(=O)c2ccc(C)cc2)cc1,i
CCOc1ccc(C(=O)Nc2ccc3oc(-c4ccncc4)nc3c2)cc1[N+](=O)[O-],i
COc1ccc(C(=O)Nc2ccc(N3CCCC3)cc2)cc1,59%*
CN1CCN(C(=O)c2cccc([N+](=O)[O-])c2)CC1,i
Cc1nc2ncccn2c1-c1csc(Nc2cccc([N+](=O)[O-])c2)n1,37%*
COc1cc(/C(C#N)=C/c2ccccc2F)c([N+](=O)[O-])cc1OC,i
SMILES,ST2 inh
O=C(CN1C(=O)/C(=C/c2ccccc2F)Sc2ccccc21)N1CCCCC1,39%*
Cc1cc(N2CCOCC2)nc(N2CCN(S(=O)(=O)c3ccc(-c4ccccc4)cc3)CC2)n1,i
COCCN(CCOC)c1ncnc2c1cnn2-c1cccc(C)c1,i
CC(CN1CCCCCC1)C(=O)c1ccccc1 (stereo not given),i
O=C(Nc1ccc(S(=O)(=O)N2CCCC2)cc1)C(F)(F)F,i
COc1ccc(-n2nc(C(=O)N3CCCCC3C)c3c4ccccc4n(C)c3c2=O)cc1Cl (stereo not given),97%*
COc1ccc(C2C(C(=O)NCCN(C)C)c3cc(OC)c(OC)cc3C(=O)N2C)cc1 (stereo not given),33%*
Cc1nn(-c2ccccc2)c2c1C(c1ccncc1)C(C#N)=C(N)O2 (stereo not given),38%*
CCn1cnc2cc(NCc3cccc(OC)c3)ccc21,i
Cc1cccc(CN2CCCC3(CCN(C(=O)CCc4ccccc4C)C3)C2)c1 (stereo not given),i
COc1cccc(N2C(=O)NC3CC2(C)Oc2ccccc23)c1 (stereo not given),i
COC(=O)[C@@H]1C[C@H](NC(=O)c2csc(CN(C)C)n2)CN1C,i
CCOc1ccccc1NC(=O)c1c(-c2ccccc2Cl)noc1C,i
Cc1ccc(CCNC(=O)CN2C(=O)/C(=C/c3ccccc3F)Sc3ccccc32)cc1,i
CC1=NN(C(=O)Cc2ccc([N+](=O)[O-])cc2)C(C)(O)C1 (stereo not given),i
COc1ccc(/C=C/C#N)cc1OC,i
Cn1c(=O)[nH]c(=O)c2c1nc(CN1CCN(c3ccccc3F)CC1)n2Cc1ccccc1,i
CN1C[C@@H](NC(=O)c2ccco2)C[C@H]1c1nc(-c2cccnc2)no1,49%*
Cc1cccc(C(=O)N2C(C)CCCC2C)c1 (stereo not given),i
CCN(C(=O)C1c2ccccc2Oc2ccccc21)c1ccccc1,i
COc1ccc(/C=C2\SC(=O)N(CC(=O)N3CCCCC3)C2=O)cc1OC,i
O=C(CN1C(=O)/C(=C\c2cccc(Cl)c2)Sc2ccccc21)NCCN1CCCC1,i
O=C(Nc1ccccc1F)C(Cc1ccccc1)NS(=O)(=O)c1cccs1 (stereo not given),i
O=c1[nH]c2ccc(N=Cc3cc(O)ccc3Br)cc2[nH]1,i
Cc1c(Cl)cccc1-n1ncnc1-c1cccc([N+](=O)[O-])c1,35%*
Cn1c(=O)cc(SCC(=O)NCc2ccco2)c2ccc(Cl)cc21,i
COc1cccc(NC2=C(N3CCOCC3)C(=O)c3ccccc3C2=O)c1,71%*
COc1ccccc1NC(=O)C1=C(C)Nc2nnnn2C1c1ccc(C)cc1 (stereo not given),i
